# Data reported in PubChem BioAssay AID2235 (The Scripps Research Institute Molecular Screening Center, 2010).
# Hit rate of the full screen: of about 320,000 compounds, about 2,800 (0.88%) were called active. The sample as a whole holds a higher share of actives than the screen did. A number with no mark means an inactive call.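 Rule for the calls: active = inhibition above the mean inhibition of all tested compounds plus 3 SD, computed separately for each screening campaign (cut at about 15% in these data); inactive = the rest.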
# Target: Serine/threonine-protein phosphatase PP1-alpha catalytic subunit (Homo sapiens) (UniProt P62136)
# Sequence (P62136 whole entry, looked up): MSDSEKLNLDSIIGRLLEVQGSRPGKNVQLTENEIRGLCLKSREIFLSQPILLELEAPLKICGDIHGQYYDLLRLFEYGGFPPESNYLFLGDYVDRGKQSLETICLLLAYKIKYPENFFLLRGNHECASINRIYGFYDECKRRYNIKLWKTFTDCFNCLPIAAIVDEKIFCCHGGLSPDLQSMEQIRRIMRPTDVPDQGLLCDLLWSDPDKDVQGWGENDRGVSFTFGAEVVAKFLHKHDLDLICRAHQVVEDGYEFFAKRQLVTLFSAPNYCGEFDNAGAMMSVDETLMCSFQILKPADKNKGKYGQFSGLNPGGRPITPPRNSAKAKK
# Test: inhibition of human PP1 catalytic subunit – biochemical, fluorescence, OMFP substrate, single point, counter-screen for PP5 inhibitor project, primary screen (AID 2235)
# Conditions: purified PP1alpha, at 6.7 µM, active compounds read high
row,SMILES,inhibition
1,COc1ccc(NCCc2ccccn2)cc1,1.13%
2,CCCN(CCC)CCCNC(=O)CNC(=O)c1nn(-c2ccc(OC)cc2)c(=O)c2ccccc12,-4.54%
3,COc1ccc(-c2nn(-c3ccccc3)cc2/C=C2/SC(=S)N(CCCC(=O)O)C2=O)c(C)c1,23.3% (active)
4,CCCOc1ccc(C2c3c(oc4cc(C)c(C)cc4c3=O)C(=O)N2CCCN2CCOCC2)cc1 (stereo not drawn),3.82%
5,CCN(c1ccccc1)S(=O)(=O)c1ccc(C(=O)Nc2nccs2)cc1,1.49%
6,O=C(COC(=O)Cc1ccccc1F)NNC(=O)c1ccc(Cl)cc1,-4.59%
7,CC(C)n1ncc2c(C(=O)Nc3ccc(CC#N)cc3)cc(C3CC3)nc21,0.77%
8,CC(=O)Nc1ccc(SC[C@H](Cc2ccccc2)N2CC[C@@H](C)CCC2=O)cc1,2.41%
9,CN=C(c1ccccc1)c1c(C)cccc1C,2.55%
10,C=C1c2c(Cl)ccc(O)c2C(O)=C2C(=O)[C@]3(O)C(O)=C(C(N)=O)C(=O)[C@@H](N(C)C)[C@@H]3[C@@H](O)C12 (stereo partly drawn),23.5% (active)
11,Cc1c(Cl)c([N+](=O)[O-])nn1CC(=O)NCC1CCCO1 (stereo not drawn),-3.7%
12,CC(C)c1ccc(/C=C/C(=O)NNC(=O)c2cccnc2)cc1,-4.56%
13,CC(C)Cn1c(N)c(C(=O)COC(=O)C2CCCN2C(=O)c2cccs2)c(=O)n(C)c1=O (stereo not drawn),3.85%
14,C#CCOCCOCCOCCNc1nc(N2CCN(C(=O)[C@H](C(C)C)n3cc(CCO)nn3)CC2)nc(N2CCN(C(=O)[C@H](C(C)C)n3cc(CCO)nn3)CC2)n1,-0.91%
15,OCCN(Cc1ccccc1)Cc1ccc(Cl)cc1,5.28%
16,CCOc1ccc(-n2c(SCC(=O)Nc3ccc(OC)cc3)nc3sc4c(c3c2=O)CCN(C)C4)cc1,11.8%
17,Cc1ccc(S(=O)(=O)N(C)c2ccc(OCC(=O)NC3=NCCS3)cc2)cc1,-1.97%
18,CC1CCCCN1S(=O)(=O)c1ccc(S(=O)(=O)N(CC(=O)Nc2ccccc2)Cc2cccs2)cc1 (stereo not drawn),3.05%
19,Cc1ccc(-c2cnc(NC(=O)CCC(=O)N(C)Cc3ccccc3)n2C)cc1,-3.93%
20,O=C(Nc1nnc(-c2ccco2)o1)c1ccc(S(=O)(=O)N2CCOCC2)cc1,1.14%
21,O=C(COc1ccccc1Cl)N1N=C(c2cccs2)CC1c1ccco1 (stereo not drawn),7.67%
22,COc1ccc(OC)c(NC(=O)CN(Cc2ccc(Cl)cc2)S(C)(=O)=O)c1,0.99%

row,SMILES,inhibition
1,O=C(CCN1C(=O)[C@@H]2Cc3ccccc3CN2C1=O)NCCc1ccccc1,-2.43%
2,COC(=O)c1c(C)c(C)nc(N)c1C#N,-0.85%
3,COc1ccc(CN2CCN(Cc3ccc(OC)c(OC)c3OC)CC2)cc1,-0.69%
4,CCn1c(SCC(=O)N/N=C/C=C/c2ccccc2[N+](=O)[O-])nnc1-c1ccccc1,-0.35%
5,C=CCN(CC=C)S(=O)(=O)c1ccc(C(=O)Nc2sc3c(c2C(N)=O)CCCCC3)cc1,-0.71%
6,C=CCn1c(=NC(=O)c2cccs2)sc2cc(NC(C)=O)ccc21,14.5%
7,COCCC(=O)N1CCC(Oc2ccc(C(=O)NCc3ccon3)cc2)CC1,-0.97%
8,Cc1ccc(-c2nc(SCC(=O)Nc3ccccc3OC(F)F)c3c(C)c(C(=O)O)sc3n2)cc1,52% (active)
9,FC(F)(F)c1nc(-c2ccccc2)ncc1-c1nnnn1-c1ccccc1,0.75%
10,O=C(Nc1ccc(S(=O)(=O)Nc2nccs2)cc1)c1cc(-c2ccncc2)nc2ccccc12,27.5% (active)
11,O=C1CC(c2ccccc2)=NN1c1ccc([N+](=O)[O-])cc1,15.4% (active)
12,CCCNC(=O)c1ccc(N2CCC3(CC2)CC(c2cccc(Br)c2)=NO3)c(NC(=O)c2ccco2)c1,15.6% (active)
13,O=C1C(=O)N(CC2COc3ccccc3O2)c2ccccc21 (stereo not drawn),18.4% (active)
14,COc1ccccc1/C=N/Nc1nc(C)c(C(C)=O)s1,1.23%
15,CSc1ccc(/C=N/NC(=O)c2cccc(Cl)c2)cc1,-0.88%
16,N#Cc1ccc(Oc2cc(C(F)(F)F)nc(-c3ccccn3)n2)cc1,-1.29%
17,O=C(NCCN1CCOCC1)c1cc(-c2cccs2)nc2ccccc12,-5.13%
18,CC(=O)c1ccc(N2CCN(S(=O)(=O)c3ccc4c(c3)CC(=O)N4C)CC2)cc1,20.6% (active)
19,C=CCOc1cccc(C2C(C(=O)c3ccc(C)o3)=C(O)C(=O)N2c2nnc(C)s2)c1 (stereo not drawn),2.22%
20,O=C1CC(c2c(F)cccc2Cl)C(n2cncn2)C(O)=C1C1NCCc2ccccc21 (stereo not drawn),3.05%
21,CCN(CC)CCCNC(=O)CCc1ccccc1,-3.5%
